SMILES strings stand for the structures. This is part of a sample that, as a whole, favours compounds with a hit. Of some 83,000 tested, about 20% had one in any assay.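 Cell lines were cultured in 96-well plates, exposed to a single compound concentration, and assessed for percent growth 48 hours later.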 Unmarked numbers belong to inactive results. Activity calls are given as the source filed them. How the source made its calls: active means growth percent below 10; inactive means the rest.

Test systems include DU-145 prostate; K-562 leukemia; MALME-3M melanoma; MDA-MB-231 breast; RXF 393 renal; SF-268 CNS; SF-295 CNS; SF-539 CNS; UACC-257 melanoma; M14 melanoma; HCT-15 colon; HT29 colon; SNB-75 CNS; SNB-19 CNS; U251 CNS; PC-3 prostate; SK-MEL-5 melanoma; UACC-62 melanoma; LOX IMVI melanoma; SK-MEL-28 melanoma.
Holding throughout (assay): NCI-60 one-dose screen, 48 h (100 = growth as untreated, 0 = no growth, -100 = all killed)
Holding throughout (conditions): 10 µM

For `Cc1ccc(NC(=O)/C=N/O)cc1C`, the growth was 104% with DU-145 prostate; 95.6% in the experiment on K-562 leukemia; 108% in the experiment on MALME-3M melanoma; 95.9% in the experiment on MDA-MB-231 breast; 99.6% with RXF 393 renal; 104% with SF-268 CNS. Also, the growth with SF-295 CNS was 85.4%; with SF-539 CNS, 96.4%; in the experiment on UACC-257 melanoma it was 96.4%; in the experiment on M14 melanoma, 101%; in the experiment with HCT-15 colon, 98.1%; in the experiment on HT29 colon, 102%. The growth was 84.4% with SNB-75 CNS; 102% with SNB-19 CNS; 89.8% in the experiment with U251 CNS; 86.5% in the experiment on PC-3 prostate; 97.6% in the experiment on SK-MEL-5 melanoma; 95.4% in the experiment on UACC-62 melanoma. For the same compound, the growth in the experiment with LOX IMVI melanoma is 101%; in the experiment with SK-MEL-28 melanoma, 104%.

Turning to `CC1=CSC2=NC(c3ccc(Cl)c(Cl)c3)=CC(c3ccc(Cl)cc3)N12` (stereo not given), the growth with DU-145 prostate is 20.5%; in the experiment with K-562 leukemia, 17%; in the experiment with MALME-3M melanoma, -22.7% (active); with MDA-MB-231 breast, -44% (active); with RXF 393 renal, -47.7% (active); in the experiment on SF-268 CNS it was 14.7%. The growth is 99.6% in the experiment with SF-295 CNS; -46.7% (active) in the experiment on SF-539 CNS; 18.7% with UACC-257 melanoma; 0.183% (active) in the experiment with M14 melanoma; 66.9% in the experiment on HCT-15 colon; 101% in the experiment on HT29 colon. The growth with SNB-75 CNS is -21.8% (active); in the experiment on SNB-19 CNS, 38.5%; in the experiment with U251 CNS, 34.8%; in the experiment on PC-3 prostate, 45.4%; in the experiment with SK-MEL-5 melanoma, 13.6%; in the experiment with UACC-62 melanoma it was 10.6%. In addition, the results for the growth in the experiment with LOX IMVI melanoma and in the experiment with SK-MEL-28 melanoma were -82.4% (active) and 37.4%, respectively.

As to `CCn1nc(-c2ccc(C(=O)OC)cc2)nc2c(=O)n(C)c(=O)nc1-2`, the growth in the experiment with DU-145 prostate was 77.6%; in the experiment on K-562 leukemia it was 80.9%; in the experiment with MALME-3M melanoma, 29.1%; in the experiment on MDA-MB-231 breast it was 15.8%; in the experiment on RXF 393 renal, 13.9%; with SF-268 CNS, 60.7%. In addition, the growth is 36.8% with SF-295 CNS; 2.03% (active) with SF-539 CNS; 105% with UACC-257 melanoma; 78.3% in the experiment on M14 melanoma; 64.1% with HCT-15 colon; 70.7% in the experiment with HT29 colon. Besides, the growth in the experiment with SNB-75 CNS was -44% (active); with SNB-19 CNS, 56.8%; in the experiment on U251 CNS it was 41.5%; in the experiment with PC-3 prostate, 57.3%; with SK-MEL-5 melanoma, 87%; in the experiment with UACC-62 melanoma, 50.5%. The growth is 55.5% with LOX IMVI melanoma and 77.7% in the experiment on SK-MEL-28 melanoma.

In the case of `O=C(Nc1cccc(-c2nc3ccccc3[nH]2)c1)c1cccc(NC(=O)c2ccco2)c1`, the growth was 103% in the experiment with DU-145 prostate; 2.96% (active) in the experiment with K-562 leukemia; 73.9% in the experiment on MALME-3M melanoma; 34.6% in the experiment with MDA-MB-231 breast; 67.6% with RXF 393 renal; 75.7% in the experiment on SF-268 CNS. The growth was 80.3% with SF-295 CNS; 64.9% with SF-539 CNS; -20.2% (active) in the experiment with UACC-257 melanoma; 3.76% (active) in the experiment with M14 melanoma; 50.9% with HCT-15 colon; 27.6% with HT29 colon. Also, the growth in the experiment with SNB-75 CNS was 72.2%; in the experiment on SNB-19 CNS, 89.4%; in the experiment with U251 CNS it was 61.8%; in the experiment on PC-3 prostate, 68.5%; in the experiment with SK-MEL-5 melanoma, 43.4%; in the experiment with UACC-62 melanoma it was -71.7% (active). Besides, the figures for the growth in the experiment with LOX IMVI melanoma and in the experiment on SK-MEL-28 melanoma were 41.8% and 30.3%, respectively.

On to `C[n+]1c(/C=C/c2c[nH]c3ccccc23)ccc2ccccc21`, for which the growth with DU-145 prostate was 60.9%; in the experiment with K-562 leukemia, 23.3%; with MALME-3M melanoma it was 68.6%; with MDA-MB-231 breast, 68.8%; in the experiment on RXF 393 renal, 84%; in the experiment with SF-268 CNS, 72.6%. Moreover, the growth in the experiment on SF-295 CNS was 47.5%; with SF-539 CNS it was 87%; in the experiment with UACC-257 melanoma, 76.8%; in the experiment with M14 melanoma it was 75.2%; in the experiment with HCT-15 colon, 90.7%; with HT29 colon, 49.2%. Moreover, the growth is 90.9% with SNB-75 CNS; 68.4% in the experiment with SNB-19 CNS; 69.9% with U251 CNS; 52.1% with PC-3 prostate; 59.2% with SK-MEL-5 melanoma; 54.2% in the experiment on UACC-62 melanoma. The growth in the experiment with LOX IMVI melanoma was 60.5%; in the experiment with SK-MEL-28 melanoma, 84.8%.

In the case of `C#Cc1ccc(-n2c(/C=C/c3cc(OC)c(OC)c(OC)c3)nc3ncccc3c2=O)cc1`, the growth with DU-145 prostate is 45.3%; with K-562 leukemia, 25.6%; in the experiment with MALME-3M melanoma it was 50%; in the experiment on MDA-MB-231 breast it was 58.6%; with RXF 393 renal, 36.4%; in the experiment on SF-268 CNS it was 63.3%. Moreover, the growth with SF-295 CNS is 38%; with SF-539 CNS, 78.8%; in the experiment on UACC-257 melanoma, 53.8%; in the experiment with M14 melanoma, 71.9%; in the experiment with HCT-15 colon, 48.6%; in the experiment with HT29 colon, 16%. Moreover, the growth was 34% in the experiment with SNB-75 CNS; 88.9% in the experiment on SNB-19 CNS; 79.3% in the experiment on U251 CNS; 43.8% in the experiment on PC-3 prostate; 9.66% (active) in the experiment on SK-MEL-5 melanoma; 52.7% with UACC-62 melanoma. Also, the growth with LOX IMVI melanoma was 56.9%; in the experiment with SK-MEL-28 melanoma, 77.6%.

For `CCN(CC)c1ccc(/C=C/C2=[N+](C)c3ccccc3C2(C)C)c(C)c1`, the growth was 20.3% with DU-145 prostate; 6.13% (active) with K-562 leukemia; -33.4% (active) with MALME-3M melanoma; -1.06% (active) in the experiment with MDA-MB-231 breast; 29.5% with RXF 393 renal; 22.7% in the experiment with SF-268 CNS. The growth is 4.27% (active) in the experiment on SF-295 CNS; 18% in the experiment with SF-539 CNS; -15.9% (active) in the experiment on UACC-257 melanoma; 10.5% in the experiment on M14 melanoma; 10.5% in the experiment on HCT-15 colon; 2.67% (active) in the experiment on HT29 colon. The growth is 7.22% (active) in the experiment on SNB-75 CNS; 20.6% in the experiment on SNB-19 CNS; 7.12% (active) in the experiment with U251 CNS; 7.18% (active) in the experiment on PC-3 prostate; -97.5% (active) in the experiment with SK-MEL-5 melanoma; -21.4% (active) in the experiment on UACC-62 melanoma. In addition, the growth was 3.02% (active) with LOX IMVI melanoma and 9.14% (active) with SK-MEL-28 melanoma.

On to `O=C(O)CNS(=O)(=O)c1ccc(OCCOc2ccc(S(=O)(=O)NCC(=O)O)cc2)cc1`, for which the growth in the experiment with DU-145 prostate is 107%; in the experiment on K-562 leukemia, 104%; with MALME-3M melanoma it was 99.7%; in the experiment on MDA-MB-231 breast, 108%; in the experiment with RXF 393 renal it was 106%; with SF-268 CNS it was 98.9%. Also, the growth was 104% in the experiment on SF-295 CNS; 93.6% in the experiment with SF-539 CNS; 104% with UACC-257 melanoma; 104% in the experiment with M14 melanoma; 96% with HCT-15 colon; 98% in the experiment with HT29 colon. The growth in the experiment with SNB-75 CNS is 97.2%; in the experiment with SNB-19 CNS, 106%; with U251 CNS, 99.9%; in the experiment with PC-3 prostate, 96.5%; with SK-MEL-5 melanoma, 97.4%; in the experiment on UACC-62 melanoma, 102%. Besides, the figures for the growth with LOX IMVI melanoma and in the experiment on SK-MEL-28 melanoma were 96.8% and 106%, respectively.
